About 320 (3.2%) of roughly 10,000 compounds were called active. Cut-off read from the data, not from the text of the source: active = CPE inhibition mostly above about 9.1% (no sharp cut-off); inactive = mostly below about 7.2%. For the sample, actives were picked, then their nearest neighbours and some compounds at random.
experiment: antivirals protecting cells from dengue CPE – CPE readout, HTS (AID 540333); conditions: Dengue virus CPE inhibition in host cells, at 20 µM; stronger effect = higher value

SMILES | CPE inhibition
Cc1ccc(CC2SC(=Nc3ccccc3)N(c3ccccc3)C2=O)cc1 (stereo not drawn) | 4.75% (inactive)
CCn1cc(/C=C/C(=O)Nc2ccn(Cc3c(F)c(F)cc(F)c3F)n2)cn1 | inactive
O=S(=O)(c1ccc(-c2csc(Nc3ccc(F)cc3)n2)cc1)N1CCCC1 | 2.46% (inactive)
CCOC(=O)[C@H]1[C@H]2COc3ccc(Cl)cc3[C@@H]2N2C(=O)c3cc(F)c(F)cc3NC(=O)[C@@]12C | 18% (active)
Cc1c(C#N)c(N)nc2c3c(sc12)NC(=O)CC3c1ccc(Cl)cc1 (stereo not drawn) | 0.18% (inactive)
COc1cc(/C(C)=N/NC(=S)NC(C)C)cc(OC)c1OC | inactive
CCN1C(=O)[C@@H]2[C@@H](c3ccc(SC4CCCCC4)cc3)N3CCC[C@@]3(C(=O)OC)[C@@H]2C1=O | 0.855% (inactive)
Cc1ccc(S(=O)(=O)c2nnn3c2nc(Nc2cccc(C)c2)c2ccccc23)cc1 | inactive
Cc1ccc(NC(=O)CNc2ccc(Cl)c(Cl)c2)cc1S(=O)(=O)N(C)C | 20.7% (active)
COc1cccc(NC(=O)CN(C)C(=O)COc2ccc3ccccc3c2)c1 | 0.135% (inactive)
COC(=O)c1cc(CNC(=O)c2ccc(O)c(Cl)c2)ccc1OC | 0.01% (inactive)
O=C1C(Cc2ccc(F)cc2)SC(=Nc2ccccc2)N1c1ccccc1 (stereo not drawn) | 1.01% (inactive)
O=C(/C=C/c1ccc(Cl)cc1Cl)N(Cc1ccc(Cl)cc1)C1CCS(=O)(=O)C1 (stereo not drawn) | 29.6% (active)
O=C(c1cccc(NS(=O)(=O)c2ccc(F)c(F)c2)c1)N1CCN(C(c2ccccc2)c2ccccc2)CC1 | 39.5% (active)
COc1ccccc1-n1cc(-c2ccc(Cl)cc2)[nH]c1=O | 0.275% (inactive)
COc1cccc(SCc2noc(C(=O)NCCCN3CCOCC3)c2C(=O)NCCCN2CCOCC2)c1 | 0.255% (inactive)
Cn1c(SCC(=O)N2c3ccccc3CCc3ccccc32)nnc1-c1cc2ccccc2cc1O | 11.1% (active)
C=CCn1c(C)cc(C(=O)COC(=O)[C@@H](NC(=O)c2ccccc2Cl)C(C)C)c1C | inactive
CC(=O)c1cc(-c2ccccc2)n(CC(=O)Nc2cccc(C)c2C)c1C | 0.49% (inactive)
COc1cc(C(=O)Nc2nc(-c3cc(C)ccc3C)c(C)s2)ccc1OCC(=O)Nc1ccc(F)cc1 | 14.4% (active)

SMILES | CPE inhibition
O=C(O)CC(CC(=O)O)c1ccsc1 | inactive
O=C(O)CCC(=O)OCc1c(-c2ccccc2)ncc2ccccc12 | 1.18% (inactive)
Cc1cccc(OCCCC(=O)Nc2ccc(N(C)C)cc2)c1 | 0.66% (inactive)
COc1ccc(NC(=O)CSc2ccccc2)cc1S(=O)(=O)N1CCCCC1 | inactive
O=C(NCCCN1CCOCC1)c1onc(CSc2ccc(F)c(F)c2)c1C(=O)NCCCN1CCOCC1 | inactive
Cc1ccccc1NC(=O)C(=O)NC(C)CCc1ccccc1 (stereo not drawn) | inactive
Cc1cnc(C(=O)OCC(=O)Nc2cccc(S(=O)(=O)N3CCCCC3)c2)cn1 | inactive
CCCCSc1nnc(CNC(=O)C23CC4CC(CC(C4)C2)C3)n1Cc1ccccc1 | 8.5% (active)
COc1ccccc1OCCn1cc(/C=C(\C#N)C(=O)NCc2cccs2)c2ccccc21 | 2.51% (inactive)
CCOc1cc(/C=C2\NC(=S)N(c3c(C)n(C)n(-c4ccccc4)c3=O)C2=O)ccc1O | 0.065% (inactive)
O=C1c2ccccc2C(=O)N1CN(C(=O)COc1ccc(Cl)cc1Cl)c1cccc(F)c1 | 3.16% (inactive)
C/C(=N\Nc1nc(Cl)c(Cl)cc1Cl)c1ccc(S(=O)(=O)NCc2ccco2)cc1 | 8.5% (active)
Cc1cc(C)cc(N(C(=O)Cn2nnc(-c3ccccc3)n2)C(C(=O)NC2CCCCC2)c2ccccn2)c1 (stereo not drawn) | 2.08% (inactive)
Cn1c(C=O)c(C#Cc2ccccc2)c2ccccc21 | inactive
Cc1ccc(-n2c(=S)[nH]c3nc4c(cc3c2=O)COC(C)(C)C4)cc1 | inactive
CSc1ccc(/C=C/C(=O)c2ccc(O)cc2)cc1 | inactive
CCOC(=O)/C=C/[C@H]1CC(c2ccccc2)(c2ccccc2)CO1 | 0.15% (inactive)
Cc1ccc(NC2=C(Cl)C(=O)OC2OC(=O)c2ccco2)cc1C (stereo not drawn) | 14% (active)
CCCCc1nn2c(N)c(/C=C3\C=Nc4ccccc43)c(=O)nc2s1 | inactive
CC(=O)Nc1ccc(Sc2ncnc3scc(-c4ccccc4)c23)cc1 | 2.31% (inactive)

SMILES | CPE inhibition
Cc1ccccc1NC(=S)NCC(c1cccnc1)N1CCOCC1 (stereo not drawn) | inactive
Fc1ccc(NC(=S)N2CCCC2)cc1Cl | 0.335% (inactive)
CSCCC(NS(=O)(=O)c1ccc(Cl)cc1)C(=O)OCc1cccc(Cl)c1 (stereo not drawn) | 12% (active)
Cc1ccc2[nH]c(=O)cc(C(=O)OCC(=O)c3ccccc3)c2c1 | inactive
O=C(Oc1ccccc1N1C(=O)C2CC=CCC2C1=O)c1ccc(Br)cc1 (stereo not drawn) | 0.075% (inactive)
C=CCNC(=O)c1onc(CSc2ccccc2)c1C(=O)NCC=C | 0.535% (inactive)
O=C(CN1CCN(C(=S)NC2CCCC2)CC1)Nc1ccc(Oc2ccccc2)cc1 | 12.1% (active)
Cc1ccccc1OCC(=O)N1N=C(c2cccnc2)CC1(O)C(F)(F)F (stereo not drawn) | inactive
COc1cc(CN(C2CCCCC2)S(=O)(=O)c2ccc(S(=O)(=O)N(C)C3CCCCC3)cc2)cc(OC)c1OC | inactive
O=C(CSc1nnc(-c2ccncc2)o1)NCc1ccccc1Cl | inactive
CCN1CCCC1CN(Cc1cc2ccc(C)cc2[nH]c1=O)C(=S)Nc1ccccc1OC (stereo not drawn) | inactive
COc1ccc(-c2nc(NC(=O)c3ccc(OCC(=O)Nc4ccc(F)cc4)c(OC)c3)sc2C)cc1 | 12.6% (active)
O=C(NCC1CCCO1)C(c1cccs1)N(Cc1ccccc1)C(=O)c1ccc(-c2ccccc2)[nH]1 (stereo not drawn) | 8.12% (inactive)
Cc1ccc(SCc2cc(=O)[nH]c(Nc3nc(C)c4ccc(C)cc4n3)n2)cc1 | 2.63% (inactive)
Cc1ccccc1N1CCN(C(=S)c2ccc([N+](=O)[O-])cc2)CC1 | inactive
O=C(NCc1ccccc1)/C(=C/c1ccc(OC(F)F)cc1)c1ccccc1 | 9.52% (active)
CCn1c(SCC(=O)N/N=C/c2ccc(C)o2)nnc1-c1ccc(C(C)(C)C)cc1 | 0.345% (inactive)
COc1ccc(NC(=S)Nc2ccc(OCc3ccccc3)cc2)c(OC)c1 | 5.78% (inactive)

From PubChem BioAssay AID540333 (Southern Research Specialized Biocontainment Screening …, 2011)
